This is a sample that favours compounds with a hit; in the whole collection about 7.5% have one here.
Rab9 prom act: qHTS Assay for Rab9 Promoter Activators. Huh7 Rab9 promoter-luciferase reporter, luminescence, 24 h. Potency, µM (highest dose often 9.22 µM), without a hit: top-dose activation, negative = inhibition, actives largely listed as activators. 320,000 tested, 2.8% active; note: % of control where 0% means no effect; nearly all actives have a fitted effect of over 60% in size
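Luminescence read-out: Huh7 cells stably expressing Rab9-luciferase, treated 24 h with compound at 37 °C, then lysed with luciferase reagent for 10 min at ambient before reading.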
NPC1 promoter act: qHTS Assay for NPC1 Promoter Activators | 320,000 tested, 2.4% active | Huh7 NPC1 promoter luciferase reporter, 24 h | Potency, µM (series often up to 9.22 µM), for the others: top-dose activation, most hits filed as activators; note: % of control where 0% means no effect; nearly all actives have a fitted effect of over 60% in size
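Readout is luciferase luminescence, reflecting NPC1 promoter activation in stably transfected Huh7 cells after 24 h compound exposure at 37 °C in reduced-serum medium with 10% FBS.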
KinaseGlo FLuc: Counterscreen for Luciferase (Kinase-Glo TM) Inhibition | 200,000 tested, 0.28% active | Kinase-Glo luciferase, ATP luminescence, 8 min | Potency, µM (highest dose often 38.3 µM), for the others: at the top dose activity change, negative = inhibition, usual class: inhibitors; note: % is set by controls: 0 for no effect and ±100 for the full control effect; nearly all actives have a fitted effect of over 60% in size
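Compounds were added to a substrate mix at pH 7.2 (50 mM imidazole, 10 uM ATP, within the enzyme's linear range), followed by Kinase-Glo detection reagent; luminescence was measured after 8 minutes at ambient temperature.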
ELG1 genotoxic: qHTS screen for small molecules that induce genotoxicity in human embryonic kidney (HEK293T) cells expressing luciferase-tagged ELG1; AID 504466, 2011; 330,000 tested, 1.3% active; HEK293T ELG1-luciferase reporter, luminescence, 16 h; Potency, µM (top dose mostly 46 µM), for the others: at the highest dose activity change, positive = activation, actives largely listed as activators; note: % of control where 0% means no effect; nearly all actives have a fitted effect of over 60% in size
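After overnight (16 hr) compound treatment at 37 °C, ELG1-luciferase HEK293T cells were lysed with ONE-Glo; luminescence quantified 30 min later at room temperature.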
SMN2 splice enh: qHTS Assay for Enhancers of SMN2 Splice Variant Expression | HEK293 SMN2-luciferase splicing reporter, luminescence, 30-36 h | Potency, µM (titrated, usually from 46.1 µM), without a hit: at the top dose activity change, positive = activation, actives largely listed as activators | 210,000 tested, 2.8% active; note: % of control where 0% means no effect; nearly all actives have a fitted effect of over 55% in size
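HEK293 cells carry an SMN2 minigene-luciferase reporter in which exon 7 inclusion puts luciferase in frame. Cells were seeded at 2000 cells/well, attached for 10-12 hours, then exposed to compounds for 30-36 hours at 37C before ONE-Glo luminescence.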
FLuc modulator: qHTS profiling assay for firefly luciferase inhibitor/activator using purifed enzyme and Km concentrations of substrates (counterscreen for miR-21 project). Luciferin 4-monooxygenase (Photinus pyralis), P08659. purified FLuc, Km substrates, luminescence inhibition. 360,000 tested, 6.9% active. Potency, µM (titrated, usually from 57.5 µM), inactives show at the top dose activity change, negative = inhibition, hits mostly inhibitors. AID 588342, 2011;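 note: plate controls were vehicle for no effect and reference inhibitor for full effect; nearly all actives have a fitted effect of over 55% in size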
Target sequence (P08659 whole entry, looked up): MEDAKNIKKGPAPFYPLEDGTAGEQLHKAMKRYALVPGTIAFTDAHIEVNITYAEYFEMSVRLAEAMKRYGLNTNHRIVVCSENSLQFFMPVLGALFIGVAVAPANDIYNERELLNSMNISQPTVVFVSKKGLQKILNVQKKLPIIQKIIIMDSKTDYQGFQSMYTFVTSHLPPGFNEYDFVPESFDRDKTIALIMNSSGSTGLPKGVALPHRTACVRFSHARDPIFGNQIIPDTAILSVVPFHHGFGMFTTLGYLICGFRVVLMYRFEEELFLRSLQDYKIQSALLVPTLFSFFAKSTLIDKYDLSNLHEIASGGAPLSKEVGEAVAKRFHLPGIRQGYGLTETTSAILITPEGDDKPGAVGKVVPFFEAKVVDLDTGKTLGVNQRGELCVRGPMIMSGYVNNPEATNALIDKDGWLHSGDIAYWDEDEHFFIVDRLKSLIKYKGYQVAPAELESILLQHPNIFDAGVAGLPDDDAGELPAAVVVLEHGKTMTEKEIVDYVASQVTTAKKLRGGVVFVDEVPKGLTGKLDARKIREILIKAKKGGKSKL
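Purified P. pyralis luciferase (10nM final) with 10uM D-luciferin and 10uM ATP (Km levels) in 50mM Tris acetate pH 7.5, 10mM Mg acetate, 0.01% Tween-20, 0.05% BSA; qHTS 6-point titration, ~60 µM downward; luminescence read.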
* marks the source's active call; other numbers are inactive results; ? = inconclusive; / = no result given. Calls come from the whole dose curve; as a rule, active = well fitted curve in the direction sought with a large enough effect; inconclusive = small, poorly fitted or top-dose-only effect, or another doubt; inactive = no such curve, though single readings can be large; an effect the other way counts as inactive or inconclusive. Potency is the fitted concentration of half-maximal effect.

SMILES	Rab9 prom act	NPC1 promoter act	KinaseGlo FLuc	ELG1 genotoxic	SMN2 splice enh	FLuc modulator
CCOc1ccc(NC(=O)c2cccc3ccccc23)cc1	14%	-11%	/	4%	/	-17%
O=C(CCSc1ccc(Cl)cc1)NC1CCCC1	2%	-2%	/	-1%	/	-2%
COC(=O)[C@@]1(Cc2ccc(OC)cc2)[C@H]2c3cc(C(=O)N(C)C)n(Cc4ccc(C(F)(F)F)nc4)c3C[C@H]2CN1C(=O)c1ccccc1	/	/	-3%	/	-11%	/
Cc1ccc(/C=N/Nc2ccc(C(=O)O)cc2)o1	0.4µM*	0.71µM*	-16%	?	10µM*	6.7µM*
O=C(Nc1ccccc1C(=O)O)c1ccc(Cl)c(S(=O)(=O)N2CCOCC2)c1	26%	14%	-4%	-7%	-10%	6.7µM*
Cc1ccc(/C=N/NC(=O)c2ccc(-n3cccc3)cc2)o1	8%	1%	/	1%	/	-2%
COc1cccc(C(=O)COc2ccc(NC(=O)c3cccs3)cc2)c1	-1%	4%	/	-19%	/	8.5µM*
CC1CCN(c2nc(-c3cccnc3)nc3scc(-c4ccccc4)c23)CC1	0%	2%	4%	0%	-20%	-1%
Cn1ccc2cc3c(cc21)CCN3C(=O)Nc1cccnc1	3.2µM*	3.7µM*	-3%	?	?	6µM*
COc1cccc(NC(=O)Cn2cc(S(=O)(=O)N3CCCC3)c(S(=O)(=O)N3CCCC3)c2)c1	/	/	/	/	/	-2%
CCc1cccc(NC(=O)Nc2csc3c2CCCC3)c1	/	/	/	/	16%	?
Cc1ccc(NC(=O)c2c(Cl)n(C)c3ccccc23)cc1	23%	?	-1%	11%	?	3.4µM*
COC(=O)c1ccc2nc(-c3cccc(N)c3)cn2c1	1µM*	0.5µM*	-28%	?	/	0.6µM*
CCc1ccc(Nc2n[n+](-c3ccccc3)c(/C=C/c3ccccc3)s2)cc1	-2%	1%	/	-7%	/	12µM*
Cc1cc2ncn(C(=O)c3ccc(F)cc3)c2cc1C	-4%	2%	/	2%	/	13µM*
COC(=O)Cc1ccc(NC(=S)NCCC(C)C)cc1	3%	-3%	-3%	-2%	10%	17µM*
CS/C(N)=N/N=C/c1ccc2c(c1)OCO2	2.8µM*	?	/	?	/	8.5µM*
CCc1nnc2c(NCc3cccc(OC)c3)nc3ccccc3n12	/	/	/	/	3%	-4%
COc1ccc(Nc2cc(C(=O)NC3CCCC3)c3ccccc3n2)c(OC)c1	3%	-6%	/	-1%	-24%	?
O=C(Nc1ccc(-c2nc3cc(Cl)ccc3o2)cc1)c1cc2ccccc2o1	/	/	/	/	-7%	4%
N#Cc1ccc(NC(=O)COCc2cc(-c3ccco3)on2)cc1	/	/	/	/	/	-6%
CC(=O)Nc1nnc(SCC(=O)NC2CCCC2)s1	0%	-5%	/	-10%	/	2%
N#CC1(c2nc3ccccc3[nH]2)CC1c1ccc2c(c1)OCO2 (stereo unspecified)	0%	1%	0%	3%	11%	19µM*
O=C(N/N=C/C(Br)=C/c1ccccc1)c1ccccc1F	3.2µM*	3.5µM*	/	18µM*	/	11µM*
O=C(CS(=O)(=O)c1ccccc1)c1cc2ccccc2oc1=O	-1%	1%	/	5%	/	1.5µM*
SMILES	Rab9 prom act	NPC1 promoter act	KinaseGlo FLuc	ELG1 genotoxic	SMN2 splice enh	FLuc modulator
O=C(Nc1cccc(C(=O)OCc2cc(=O)n3ccsc3n2)c1)c1ccc(F)cc1	/	/	/	/	/	-1%
O=[N+]([O-])c1cccc(-c2nc(NCc3ccccc3)c3ccccc3n2)c1	14%	-3%	1%	2%	-16%	0%
COc1ccc2c(c1)O[C@H](c1ccc3c(c1)OCO3)[C@@H](OC(=O)Nc1ccc(C)c(Br)c1)C2=O	/	/	1%	/	-3%	/
O=C(C#Cc1ccccc1)c1cccc([N+](=O)[O-])c1	0%	1%	18%	10%	-30%	11µM*
Cc1noc(C)c1CSc1nc2ccccc2c(=O)n1-c1ccc(F)cc1F	-11%	-22%	2%	18%	11µM*	-1%
COc1cc2c(=O)c(S(=O)(=O)c3ccccc3)cn(CC(=O)Nc3ccccc3C)c2cc1OC	/	/	/	/	-13%	2%
COc1ccc(NC(=O)CSc2nnc(-c3cccs3)n2N)cc1S(N)(=O)=O	/	/	/	1%	/	/
CCOc1ccc2nc(NC(=O)COC)sc2c1	1.3µM*	2µM*	-4%	2µM*	11µM*	5.4µM*
O=C(N/N=C/c1ccncc1)c1cc2ccccc2cc1O	12%	0%	/	?	/	7.6µM*
Cc1oc(-c2ccc(Cl)cc2)cc1C(=O)O	?	?	/	12%	/	11µM*
Cc1ccc(N(Cc2ccccc2)C(=O)c2cc(S(=O)(=O)N3CCOCC3)ccc2Cl)cc1	-4%	-4%	/	?	/	?
Cc1ccc2scc(N3CCN(c4cccc(C(F)(F)F)c4)CC3)c(=O)c2c1	/	/	/	/	/	-7%
C/C(=N\NC(=O)C1CC1c1ccccc1)c1cccs1 (stereo unspecified)	3%	1%	-7%	-1%	13%	5%
Cc1ccccc1OCC(=O)NC1=NCCS1	2.8µM*	1.8µM*	-11%	9.2µM*	13µM*	12µM*
CCOc1ccc(NC(=O)Nc2ccon2)cc1	?	25%	/	?	/	24µM*
COC(=O)c1ccc(Nc2nc(-c3ccc(C)cc3)nc3ccccc23)cc1	/	/	/	/	6%	?
O=C(/C=C/c1ccccc1)Nc1cccc(C(=O)O)c1	?	?	-19%	-15%	/	0.067µM*
O=c1[nH]nc(-c2ccccc2)c2ccccc12	1%	1%	/	-10%	/	-2%
O=C(Nc1ccc(-c2n[nH]c(=S)o2)cc1)c1ccccc1	7%	10%	/	8%	/	8.5µM*
O=C(COc1ccccc1F)OCC(=O)N1CCc2ccccc21	?	2%	/	-1%	/	?
CCOC(=O)c1cc(OC(=O)c2cc(Cl)ccc2OC)n(-c2ccccc2)n1	/	/	/	/	-6%	-1%
